# Test results published in PubChem BioAssay (NCATS).
# Inconclusive results are not listed. Values without a mark were called inactive. The call rests on the fitted dose curve; in most records, active means well fitted cell-killing curve with a large enough effect; inconclusive means small, poorly fitted or top-dose-only effect, or effect the other way; inactive means flat fitted curve, though single readings scatter.
# System: Hek293T
# Assay: Primary qHTS to identify gynecologic anti-cancer compounds using libraries of approved drugs and bioactive compounds (AID 1345084); further: nearly all actives have a fitted effect of over 55% in size
# Conditions: Gynecologic cancer cell panel viability, ATPlite luminescence, 48 h, control line for the selectivity index; series mostly up to 57.5 µM; activity change, negative = cytotoxicity: at the top concentration
# Method in brief: (§1)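 Five-point cytotoxicity, 48 h drug exposure at 37 C, 5% CO2, on cells seeded 16 h beforehand. ATP content read by ATPlite luminescence.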
# On the % scale 0 is the no-effect control and ±100 the full control effect.
row,Structure (SMILES),"activity change, negative = cytotoxicity"
1,CC1(C)CCC[C@@]2(C)C1[C@H](OC(=O)/C=C/C=C/C(=O)O)C=C1COC(=O)[C@@]12O (stereo partly specified),5.59% [at 38.5 µM]
2,O=C1NC2CCc3nc4ccccc4c(=O)n3C2=Nc2ccccc21 (stereo unspecified),12.8% [at 38.5 µM]
3,CC(C)[N+]1(C)C2CCC1CC(OC(=O)C(CO)c1ccccc1)C2 (stereo unspecified),-0.141%
4,COc1cc2oc(-c3ccc(O)cc3O)cc2c(OC)c1CC=C(C)C,-0.407% [at 38.5 µM]
5,CC(=O)OC1C(O)CC2(C)C(CCC(C)C23Cc2c(O)cc(CO)c(C=O)c2O3)C1(C)C (stereo unspecified),6.14% [at 25.3 µM]
6,Cc1[nH]nc(C(F)(F)F)c1Cc1sc2c(c1C(=O)N1C[C@](C)(O)CO1)c(=O)n(C)c(=O)n2C(C)C,-5.26%
7,O=C(CC1C(=O)Nc2ccccc21)OC[C@H]1O[C@@H](OCCc2ccc(O)cc2)[C@H](O)[C@@H](O)[C@@H]1O (stereo partly specified),-1.28% [at 25.3 µM]
8,CC1CCC23COC(=O)C2=CC(O)CC3C1(C)CCC1=CC(O)OC1=O (stereo unspecified),-6.83% [at 38.5 µM]

# System: JEG-3
# Assay: as above
# Conditions: Gynecologic cancer cell panel viability, ATPlite luminescence, 48 h; series mostly up to 57.5 µM; activity change, negative = cytotoxicity: at the top concentration
# Method in brief: as §1
row,Structure (SMILES),"activity change, negative = cytotoxicity"
1,C/C=C(\C)C(=O)O[C@H]1[C@@H](O[C@]2(COC(=O)CC(C)C)O[C@H](COC(=O)C(C)CC)[C@@H](OC(C)=O)[C@@H]2O)O[C@H](COC(C)=O)[C@@H](O)[C@@H]1O (stereo partly specified),11.1% [at 25.3 µM]
2,C=C(C(=O)O)C1CC2=C(C)CCCC2(C)C[C@@H]1O (stereo partly specified),-16.1%
3,O=C(NCc1ccc(F)cc1)C(=O)c1c[nH]c2ccccc12,-12.4%
4,C/C(=C\C=C\C(C)C1CCC2(C)C3CCC4C(C)(C)C(=O)CCC45CC35CCC12C)C(=O)O (stereo unspecified),9.02% [at 25.3 µM]
5,C/C(=C\CCC(C)CCO)C(=O)OC1(C)CCC2C(C(=O)O)=COC(OC3OC(CO)C(O)C(O)C3O)C21 (stereo unspecified),-1.3% [at 25.3 µM]
6,CC(=O)O[C@@H]1[C@@H](OC(=O)/C=C/c2ccccc2)[C@@H](OC(C)=O)[C@H](O[C@H]2[C@@H]3C=CO[C@@H](O[C@@H]4O[C@H](CO)[C@@H](O)[C@H](O)[C@H]4O)[C@@H]3[C@@]3(CO)O[C@@H]23)O[C@H]1C,0.428% [at 25.3 µM]
7,CCN(CC)Cc1ccc(C(=O)N(CCc2ccccc2OC)[C@@H]2CCNC2)cc1,0.46% [at 25.3 µM]
8,O=C1OCc2cc3cccc(O[C@@H]4O[C@H](CO)[C@@H](O)[C@H](O)[C@H]4O)c3c(O)c21,-2.69% [at 38.5 µM]
9,N#Cc1ccc(C(=O)N2CCC3(CC2)N=C(N)c2c(F)ccc(F)c2N3)cn1,1.21%
10,CCCCc1ccc(C(=O)Nc2cc(-c3ccc(Cl)cc3)nn2-c2ccc(Cl)cc2)cc1,1.74%
11,O=C(C(c1ccccc1)c1ccccc1)N1CCN(CC(O)COc2cccc3ncccc23)CC1 (stereo unspecified),-0.618%
12,CC(C)c1cc2c(c(O)c1O)[C@@]13CCCC(C)(C)[C@@H]1[C@H](OC3=O)C2=O,23.6% [at 38.5 µM]
13,CC(C)CNCc1ccc(-c2ccccc2S(=O)(=O)N2CCCC2)cc1,-5.51%
14,Nc1nc2c(c(N3CCNCC3)n1)CCC1=C2[C@@H]2CCCC[C@@H]2O1,-11.7%
15,CC1(C)CC[C@]2(C(=O)O)CC[C@]3(C)C(=CCC4[C@@]5(C)CC[C@H](O[C@@H]6O[C@H](C(=O)O)[C@@H](O[C@@H]7OC[C@@H](O)[C@H](O)[C@H]7O)[C@H](O)[C@H]6O)C(C)(C)C5CC[C@]43C)C2C1O (stereo partly specified),15.2% [at 25.3 µM]
16,N[C@H]1Cc2ccccc2N(O)C1=O,29.6%
17,C=C1CCC2C(C)(C)C(O)CCC2(C)C1CCC(C)CCOC(C)=O (stereo unspecified),-0.571% [at 38.5 µM]
18,CC(C)(C)NS(=O)(=O)c1cncc(-c2cc(F)c3nc(N)nn3c2)c1,-9.01%
19,C/C=C/C=C/C(O)=C1\C(O)=C(C)C(=O)[C@@]2(C)OC(=O)[C@@](C)(NC(=O)/C=C/C(=O)O)[C@@H]12,4.39% [at 25.3 µM]
20,C[C@@H]1CCC2C(C)(C)[C@H](O)CC[C@]2(C)[C@@]12Cc1c(O)cc3c(c1O2)CN([C@@H](CCC(=O)O)C(=O)O)C3=O (stereo partly specified),3.53% [at 25.3 µM]
21,C/C=C/C=C/C(O)=C1\C(=O)[C@]2(C)C3C(C(=O)CC/C=C/C)=C(O)C4(C)C1[C@]1(C)O[C@@]4(O)[C@@]3(C)O[C@@]12O,-2.14% [at 25.3 µM]
22,C[C@@H]1O[C@@H](O[C@H]2[C@H](OC(=O)[C@]34CCC(C)(C)C[C@H]3C3=CCC5[C@@]6(C)C[C@H](O)[C@H](O[C@@H]7O[C@H](CO)[C@@H](O)[C@H](O)[C@H]7O)[C@@](C)(CO)C6[C@H](O)C[C@@]5(C)[C@]3(C)CC4)OC[C@H](O)[C@@H]2O)[C@H](O)[C@H](O)[C@H]1O[C@@H]1OC[C@@H](O)[C@H](O[C@@H]2OC[C@](O)(CO)[C@H]2O)[C@H]1O (stereo partly specified),3.02% [at 6.55 µM]
23,C1CCC[C@H]2CCCN3CC[C@@H](CCCCCC[C@@H]4CCCN5CC[C@@H](CC1)O[C@@H]45)O[C@@H]23,-9.47% [at 0.155 µM]
